Measured values taken from ChEMBL document CHEMBL3988442, “University of Dundee, Small-Polar-MMV Screening Library” (2021).
The whole screen tested about 48,000 compounds, of which about 13,000 (27%) showed an effect of 50% or more. The list shows a part of the results.

Tested on: Wolbachia pipientis
Assay: Anti-Wolbachia Cell-Based Screen
Format: functional
Parameters: scale not given: in the data most compounds retested in dose-response had high values
Conditions: 5 µM

Structure (SMILES) | Percent Effect [%]
O=C(O)C(F)(F)F.O=C(O)C(F)(F)F.O=C1CC[C@@H]2[C@@H](CCN2Cc2ccncc2)N1c1ccccc1 | -23.66
C[C@H]1C[C@@H]2CCN(CC3CCOCC3)C[C@H]2O1 | -3.08
O=C(Cc1ccc(O)c(F)c1)N1CCN(CC2CC2)[C@@H]2CS(=O)(=O)C[C@@H]21 | -17.2
CS(=O)(=O)NC1CC2(CCN(CCF)CC2)Oc2ccccc21.O=C(O)C(F)(F)F (configuration not stated) | 90.28
COc1cccc(CC(C)NCC(=O)Nc2ccccc2C)c1 (configuration not stated) | 0.2022
CCCn1cc(C(=O)NC(C(=O)O)c2ccccc2C(F)(F)F)c(C)n1 (configuration not stated) | 7.837
CN(Cc1cncnc1)[C@H]1CN(Cc2ccco2)[C@@H]2CCCO[C@@H]21 | -12.03
CC(C)N(C)C(=O)C1CCC2(CCNCC2)O1.Cl (configuration not stated) | -5.93
CN1CCN([C@@H]2CN(C(=O)Cc3ccsc3)[C@@H]3CCCO[C@H]23)CC1.O=C(O)C(F)(F)F.O=C(O)C(F)(F)F | -4.372
CCCN1CCN(C(=O)c2ccc(Cl)cn2)[C@H]2CS(=O)(=O)C[C@H]21 | 7.172
Cc1ccc(Cl)cc1-n1nnnc1C1(N2CCCC2)CCCCC1 | -13.17
Cc1cnc(N2CCOC3(CCCN(CC(=O)N(C)C)C3)C2)nc1.O=C(O)C(F)(F)F.O=C(O)C(F)(F)F (configuration not stated) | -7.39
Cc1noc(C)c1CN1CCO[C@H]2CN(CC3CC3)C[C@H]21.O=C(O)C(F)(F)F.O=C(O)C(F)(F)F | -4.425
Cc1nnc(N2CCCC3(CN(Cc4ccncc4)CCO3)C2)o1.O=C(O)C(F)(F)F.O=C(O)C(F)(F)F (configuration not stated) | -4.396
CCCN1CCN(Cc2nccn2CC)C(C)C1 (configuration not stated) | -20.72
O=C(c1cc(F)cc(F)c1)N1C[C@H]2CNC[C@H]2C1 | -1.943
CC(C)CN1CCNC(=O)C12CCN(C(=O)c1ccccn1)CC2 | -2.981
CN1CCN(c2ccc(F)cc2C(N)=O)CC1 | 129.8
Cc1nc(CC(=O)N2CCCC[C@H](N(C)C)C2)cs1 | 105.8
CCCN1CCN(C(=O)c2ccnc(N)c2)[C@H]2CS(=O)(=O)C[C@H]21 | -9.553
Cn1nc(-c2ccccc2)cc1[C@H]1CN2CC[C@H]1C[C@@H]2CNS(C)(=O)=O | 1.19
O=C(C1CCCO1)N1CCC2(CC1)CNCCO2 (configuration not stated) | -5.383
Cc1nc(C)c(CC(=O)N2C[C@@H]3CC[C@H](C2)N(CC2CCC2)C3)c(=O)[nH]1 | -4.383

Structure (SMILES) | Percent Effect [%]
CCCN1CCN(C(=O)c2cccc(C)n2)[C@H]2CS(=O)(=O)C[C@H]21 | -6.939
Oc1cccc2ccc(CN3CCC4(CCNCC4)C3)nc12 | 2.778
O=C(O)C(F)(F)F.O=C(O)C(F)(F)F.c1ccc(N2CC[C@@H]3CN(Cc4ccncc4)CCO[C@@H]3C2)cc1 | -7.726
CC(C)N1CCc2c(CN(C)Cc3ccco3)cncc2C1.Cl.Cl.Cl | 5.952
O=C(c1ccno1)N1CC[C@@H]2CN(C3CCOCC3)CCO[C@@H]2C1 | 85.56
Cn1ccnc1CN1CC[C@H]2CO[C@H](CNc3ncccn3)[C@H]2C1.O=C(O)C(F)(F)F.O=C(O)C(F)(F)F.O=C(O)C(F)(F)F | 100.8
N#Cc1ccc(NC2CCN(c3ncccn3)CC2)cc1Cl | -9.238
CO[C@H]1CCN(C2CCC2)[C@@H]2CN(Cc3ccncc3)C[C@H]12.O=C(O)C(F)(F)F.O=C(O)C(F)(F)F.O=C(O)C(F)(F)F | 1.676
O=C(O)C(F)(F)F.O=C(O)C(F)(F)F.O=C(O)C(F)(F)F.O=C(O)C(F)(F)F.c1cc(CN2C[C@@H]3OCCN(CCN4CCCC4)[C@@H]3C2)ccn1 | 0.06106
Cc1nc(CN2C[C@@H]3OCCN(c4ncc(F)cn4)[C@@H]3C2)cs1 | -23.28
Oc1cccc(CN2C[C@H]3CC[C@@H]2CN(Cc2cccnc2)C3)c1 | 8.491
Cl.FC(F)(F)c1nc(C2CCCNC2)no1 (configuration not stated) | 113.6
C[C@@H]1C[C@@H]2CCN(Cc3nccs3)C[C@H]2O1 | -21.98
O=C([C@H]1C[C@H]2OCC[C@H]2N(Cc2ccncc2)C1)N1CCCCO1 | -15.5
O=C(O)C(F)(F)F.O=C(O)C(F)(F)F.c1cncc(COC[C@H]2CC[C@H]3[C@H](CCN3Cc3nccs3)O2)c1 | 8.415
O=C1NC[C@H]2CN(C3CCOCC3)CCN12 | -8.801
COc1ccc(-n2nnnc2C2(NCc3ccco3)CCCCC2)cc1 | 77.41
CCCc1nc(C(=O)N[C@H]2COC[C@@H]2N2CCN(C)CC2)cs1 | 87.61
CS(=O)(=O)NCc1cncc2c1CCN(CC1CCOC1)C2.Cl.Cl (configuration not stated) | -2.425
CN(Cc1cccnc1)[C@@H]1CN(CC2CC2)[C@@H]2CCCO[C@H]12.O=C(O)C(F)(F)F.O=C(O)C(F)(F)F.O=C(O)C(F)(F)F | -5.445
CN(C)CCN1CCCC12CCCN(C(=O)c1cccnc1)C2.O=C(O)C(F)(F)F.O=C(O)C(F)(F)F (configuration not stated) | 118
O=C(c1cn(Cc2ccccc2)c2ncccc12)N1CCCCC1 | 137.3
Fc1cccc(O[C@@H]2C[C@H]3CN(Cc4ccncc4)CCN3C2)c1.O=C(O)C(F)(F)F.O=C(O)C(F)(F)F.O=C(O)C(F)(F)F | -7.787

Structure (SMILES) | Percent Effect [%]
Cc1ccc(CC(=O)N2CCCN(Cc3nccn3C)CC2)cn1 | 118.2
Cc1cc(NCCc2c[nH]cn2)nc(-c2cccnc2)n1 | 99.48
Cc1cc(CN2C[C@@H]3COC[C@]3(c3nnc(C)o3)C2)no1 | 12.18
CCn1ccnc1CN1CCCN(C(=O)Cc2csc(C)n2)CC1 | 120.7
O=C(Cc1csc(-c2ncccn2)n1)N1CCN2CCCCC2C1 (configuration not stated) | 6.768
Cc1cc(CN2C[C@@H]3CN(C(=O)c4ccco4)CCO[C@@H]3C2)no1.O=C(O)C(F)(F)F | -7.73
Cc1ccc2c(c1)C(NC(C)C)CC21CCNCC1.Cl (configuration not stated) | -5.487
CO[C@H]1CCN(Cc2ccccn2)[C@@H]2CN(Cc3ccco3)C[C@H]12.O=C(O)C(F)(F)F.O=C(O)C(F)(F)F.O=C(O)C(F)(F)F | -3.065
COCCN1CCN(c2ccc(C)nn2)Cc2ccc(C)nc21.O=C(O)C(F)(F)F.O=C(O)C(F)(F)F | 113.9
CC(C)OCCNC1(c2ccc(F)cc2)CCOCC1 | 3.648
CN1CCN(Cc2ccco2)Cc2cccnc21 | 10.4
O[C@@]1(CNCCCOc2cccnc2)CCCN2CCCC[C@@H]21 | -22.25
Cc1ccc(N2C[C@H]3CCN(Cc4ccncc4)C[C@H]3C2)nn1.O=C(O)C(F)(F)F | 106.9
Cc1cccc2cc(CN3CCCN4CCC[C@H]4C3)c(=O)[nH]c12 | -11.16
CN(CCOCC1CC1)C(=O)Nc1ccc(C#N)c(Cl)c1 | 80.92
Cc1noc(C)c1CN1CCCC2(C1)CN(c1nccs1)CCO2.O=C(O)C(F)(F)F (configuration not stated) | -6.248
Cc1ccc(N2CC[C@@H]3CN(Cc4cccc(C)n4)C[C@@H]3C2)nn1.O=C(O)C(F)(F)F | -3.12
O=C(C1CCCC1)N1CCO[C@@H]2CNC[C@@H]21 | -1.725
CCC(=O)N1CCN(Cc2cnc(C)nc2)[C@H]2CS(=O)(=O)C[C@H]21 | 99.52
COc1cccc(CCNCc2c(C)nn(C)c2N(C)C)c1 | -6.952
COCc1cn(C[C@H]2CC3CCN2C[C@@H]3C(=O)Nc2ccccc2)nn1 (some centres not stated) | -0.5907
Cc1ccc(N2CCCN(C(=O)c3cn(C)c4ccccc34)CC2)nn1 | 7.774
CN1CCOC(CN(C(=O)CN2CCCC2=O)c2nccs2)C1 (configuration not stated) | 101.5

Structure (SMILES) | Percent Effect [%]
Cc1noc([C@@H]2C[C@H]3OCC[C@H]3N(C(C)C)C2)n1.O=C(O)C(F)(F)F | 82.77
CN(C)[C@@H]1CN(C(=O)Cc2ccccc2)[C@@H]2CCCO[C@H]12.O=C(O)C(F)(F)F | 100.5
COc1ccc(CCN)cc1-c1ccc(S(C)(=O)=O)cc1 | -7.949
CO[C@@H]1CCN(S(=O)(=O)N(C)C)[C@@H]2CN(Cc3cccnc3)C[C@@H]21.O=C(O)C(F)(F)F.O=C(O)C(F)(F)F | -16.98
c1ccc(CN2CC[C@H]3CO[C@H](CNc4ncccn4)[C@H]3C2)nc1 | -4.696
O=C(O)C(F)(F)F.c1cc(CN2CC[C@@H]3CN(c4cnccn4)C[C@@H]3C2)ccn1 | 126.3
NC(=O)CC1CC2(CCNCC2)c2cc(F)ccc21.O=C(O)C(F)(F)F (configuration not stated) | 111.2
Cc1cccc(CN2C[C@@H](NC(=O)C3CCC3)[C@H]3COC[C@H]32)n1 | 5.905
O=C(CCc1nccs1)N1CCC(C(=O)O)(c2ccccc2)CC1 | 4.146
Cc1nc(CN2CCN(C(=O)Cc3cccc(Cl)c3)CC2)no1 | 6.745
CN(C)CCN1CCN(Cc2ccco2)Cc2cccnc21.O=C(O)C(F)(F)F.O=C(O)C(F)(F)F.O=C(O)C(F)(F)F | 95.25
O=C(Cc1cnc(-c2c(Cl)cccc2Cl)s1)N1CCC2(CC1)OCCO2 | 110.5
O=C(c1[nH]c2ccc(Cl)cc2c1Cl)N1CCC2(CC1)OCCO2 | -4.336
CN(C)[C@@H]1CN(C(=O)Cc2cccs2)[C@@H]2CCCO[C@H]12.O=C(O)C(F)(F)F | 115.4
O=C(O)C(F)(F)F.c1cnc(N2CCCC3(CCN(CC4CCC4)C3)C2)nc1 (configuration not stated) | -2.816
Cc1ccc(N2CCC3(CCCN3Cc3ccn(C)n3)CC2)nn1.O=C(O)C(F)(F)F | 10.32
CNC(=O)[C@@H]1C[C@H]2CN(C(=O)c3ccccn3)C[C@H]2N1C(C)C | -10.28
Cc1ccc(N2CC[C@@H]3[C@@H]2CCN3Cc2ccsc2)nn1.O=C(O)C(F)(F)F.O=C(O)C(F)(F)F | 101.6
N#Cc1ccc(S(=O)(=O)NCCn2ccnc2)cc1Cl | -8.716
O=C(Cc1cccnc1)N1CCC2(CC1)CCN(C1CCOC1)C2.O=C(O)C(F)(F)F.O=C(O)C(F)(F)F (configuration not stated) | -0.1396
Cc1c(C2N3C[C@]4(C)CN2C[C@](C)(C3)C4=O)[nH]c(=O)[nH]c1=O (some centres not stated) | 140.1
CCN1CCC2(CC1)CN(CCO)c1ccccc12 | -10.11
COC[C@H]1CC[C@@H]2[C@@H](CCN2Cc2ccco2)O1.O=C(O)C(F)(F)F | 137.5
